# Measurements as given in publication PMC7862700, “An all-to-all approach to the identification of sequence-specific readers for epigenetic DNA modifications on cytosine”.
# Columns and labels:
# Assay in all cases: DAPPL (digital affinity profiling via proximity ligation, sequencing); 10 mM Tris-HCl pH 7.5, 50 mM NaCl, 1 mM DTT, 4% glycerol, room temperature, 30 min; GST-TFs on glutathione beads, 16-mer random dsDNA library, 0.1% formaldehyde crosslink after washing; high values mean tight binding
# [1] = biological target: T1, FLI1 (Homo sapiens, UniProt Q01543 1-452); conditions: protein: recombinant; tags: N-terminal GST; dsDNA, one strand shown
# T1 sequence: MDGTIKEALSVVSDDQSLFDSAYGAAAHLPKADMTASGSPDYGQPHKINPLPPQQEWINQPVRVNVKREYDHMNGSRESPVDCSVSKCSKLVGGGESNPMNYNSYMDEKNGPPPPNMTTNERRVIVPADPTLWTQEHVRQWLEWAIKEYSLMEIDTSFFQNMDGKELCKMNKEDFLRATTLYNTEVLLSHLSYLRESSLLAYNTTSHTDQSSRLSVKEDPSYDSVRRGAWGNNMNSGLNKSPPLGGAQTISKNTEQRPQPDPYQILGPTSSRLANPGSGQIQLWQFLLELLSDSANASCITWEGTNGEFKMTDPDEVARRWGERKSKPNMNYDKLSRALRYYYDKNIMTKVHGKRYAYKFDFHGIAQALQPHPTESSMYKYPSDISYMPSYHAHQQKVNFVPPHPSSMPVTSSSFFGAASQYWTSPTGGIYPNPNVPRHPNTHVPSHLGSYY
# How it was run: (§1)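 GST fusions of human transcription factors were expressed in yeast and captured with glutathione beads. Once given DNA barcodes and pooled alongside a tag-only sample, they were incubated for 30 min at room temperature with 200 nmole of a random double-stranded 16-mer DNA library in Tris/NaCl/DTT/glycerol buffer, then washed, crosslinked (0.1% formaldehyde), proximity-ligated, PCR-amplified and sequenced on an Illumina NextSeq500. The binding signal of each hexamer is its read frequency for a factor divided by its frequency for the tag-only sample.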
# [2] = biological target: T2, ELK1 (Homo sapiens, UniProt P19419 1-428); conditions: protein: recombinant; tags: N-terminal GST; dsDNA, one strand shown
# T2 sequence: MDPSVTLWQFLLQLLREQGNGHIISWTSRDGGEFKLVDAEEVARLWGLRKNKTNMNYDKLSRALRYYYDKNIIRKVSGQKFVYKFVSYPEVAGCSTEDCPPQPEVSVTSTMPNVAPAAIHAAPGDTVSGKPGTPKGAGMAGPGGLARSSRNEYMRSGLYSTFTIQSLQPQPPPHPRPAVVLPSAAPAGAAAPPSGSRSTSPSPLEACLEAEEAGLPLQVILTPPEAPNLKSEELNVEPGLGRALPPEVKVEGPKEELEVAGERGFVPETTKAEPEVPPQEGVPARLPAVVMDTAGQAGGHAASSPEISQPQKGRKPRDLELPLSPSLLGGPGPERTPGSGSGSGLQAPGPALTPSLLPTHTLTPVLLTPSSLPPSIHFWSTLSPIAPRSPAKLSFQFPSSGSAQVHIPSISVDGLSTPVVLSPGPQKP
# How it was run: as §1
# [3] = biological target: T3, GABPA (Homo sapiens, UniProt Q06546 1-454); conditions: protein: recombinant; tags: N-terminal GST; dsDNA, one strand shown
# T3 sequence: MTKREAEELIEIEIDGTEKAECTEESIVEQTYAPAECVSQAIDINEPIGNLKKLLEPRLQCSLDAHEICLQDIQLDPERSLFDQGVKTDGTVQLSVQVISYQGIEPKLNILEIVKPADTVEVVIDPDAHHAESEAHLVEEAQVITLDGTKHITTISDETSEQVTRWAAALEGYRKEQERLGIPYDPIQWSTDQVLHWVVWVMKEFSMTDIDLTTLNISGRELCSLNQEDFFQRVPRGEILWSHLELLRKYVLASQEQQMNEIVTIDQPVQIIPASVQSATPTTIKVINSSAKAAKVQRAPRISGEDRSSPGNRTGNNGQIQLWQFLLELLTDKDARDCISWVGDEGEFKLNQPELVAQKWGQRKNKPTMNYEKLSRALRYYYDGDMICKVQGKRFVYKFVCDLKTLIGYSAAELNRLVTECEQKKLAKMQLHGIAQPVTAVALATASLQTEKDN
# How it was run: as §1
# [4] = biological target: T4, ERG (Homo sapiens, UniProt P11308 1-479); conditions: protein: recombinant; tags: N-terminal GST; dsDNA, one strand shown
# T4 sequence: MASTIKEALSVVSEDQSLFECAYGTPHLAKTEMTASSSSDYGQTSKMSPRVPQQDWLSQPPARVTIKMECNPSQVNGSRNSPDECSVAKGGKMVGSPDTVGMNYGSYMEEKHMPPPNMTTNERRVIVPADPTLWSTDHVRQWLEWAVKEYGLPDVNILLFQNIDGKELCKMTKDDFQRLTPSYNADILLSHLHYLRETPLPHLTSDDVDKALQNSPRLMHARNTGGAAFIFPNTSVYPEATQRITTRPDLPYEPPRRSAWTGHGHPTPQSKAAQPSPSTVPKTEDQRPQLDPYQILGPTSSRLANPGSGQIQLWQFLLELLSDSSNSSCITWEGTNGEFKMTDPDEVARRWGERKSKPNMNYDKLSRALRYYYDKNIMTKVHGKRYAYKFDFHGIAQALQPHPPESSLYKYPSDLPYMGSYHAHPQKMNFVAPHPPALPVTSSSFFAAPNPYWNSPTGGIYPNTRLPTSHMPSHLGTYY
# How it was run: as §1
# [5] = biological target: ELF1 (Homo sapiens, UniProt P32519 1-619); conditions: protein: recombinant; tags: N-terminal GST; dsDNA, one strand shown
# How it was run: as §1
# [6] = biological target: T5, EHF (Homo sapiens, UniProt Q9NZC4 1-300); conditions: protein: recombinant; tags: N-terminal GST; dsDNA, one strand shown
# T5 sequence: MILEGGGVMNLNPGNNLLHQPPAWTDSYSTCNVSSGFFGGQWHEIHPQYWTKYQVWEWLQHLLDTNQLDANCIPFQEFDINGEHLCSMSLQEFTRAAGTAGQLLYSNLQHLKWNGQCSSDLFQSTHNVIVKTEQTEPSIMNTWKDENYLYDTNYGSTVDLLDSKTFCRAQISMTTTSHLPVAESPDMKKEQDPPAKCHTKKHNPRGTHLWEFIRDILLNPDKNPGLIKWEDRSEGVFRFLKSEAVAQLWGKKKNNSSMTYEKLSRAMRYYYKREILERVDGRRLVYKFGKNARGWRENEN
# How it was run: as §1
# [7] = biological target: SPI1 (Homo sapiens, UniProt P17947 1-270); conditions: protein: recombinant; tags: N-terminal GST; dsDNA, one strand shown
# How it was run: as §1
# [8] = biological target: SPIB (Homo sapiens, UniProt Q01892 1-262); conditions: protein: recombinant; tags: N-terminal GST; dsDNA, one strand shown
# How it was run: as §1
# [9] = biological target: T6, ELK3 (Homo sapiens, UniProt P41970 1-407); conditions: protein: recombinant; tags: N-terminal GST; dsDNA, one strand shown
# T6 sequence: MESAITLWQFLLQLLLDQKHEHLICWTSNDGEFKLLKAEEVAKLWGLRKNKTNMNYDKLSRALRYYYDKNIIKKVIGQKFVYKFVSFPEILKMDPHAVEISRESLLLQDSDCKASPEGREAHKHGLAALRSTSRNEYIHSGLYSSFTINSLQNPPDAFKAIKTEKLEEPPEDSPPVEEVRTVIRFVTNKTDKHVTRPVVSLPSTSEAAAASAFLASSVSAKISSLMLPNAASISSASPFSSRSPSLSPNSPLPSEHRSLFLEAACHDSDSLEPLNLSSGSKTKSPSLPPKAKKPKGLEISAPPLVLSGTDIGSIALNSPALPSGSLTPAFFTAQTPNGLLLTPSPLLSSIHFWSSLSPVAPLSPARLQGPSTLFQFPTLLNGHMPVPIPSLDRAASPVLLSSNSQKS
# How it was run: as §1
# [10] = biological target: T7, FEV (Homo sapiens, UniProt Q99581 1-238); conditions: protein: recombinant; tags: N-terminal GST; dsDNA, one strand shown
# T7 sequence: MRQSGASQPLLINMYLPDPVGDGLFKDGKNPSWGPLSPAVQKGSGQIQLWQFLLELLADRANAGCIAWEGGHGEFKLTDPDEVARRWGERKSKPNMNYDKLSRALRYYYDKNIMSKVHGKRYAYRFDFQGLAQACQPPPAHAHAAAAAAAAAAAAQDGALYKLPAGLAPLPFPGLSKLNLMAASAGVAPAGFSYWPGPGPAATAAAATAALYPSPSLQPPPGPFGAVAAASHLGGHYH
# How it was run: as §1
# [11] = biological target: ETV5 (Homo sapiens, UniProt P41161 1-510); conditions: protein: recombinant; tags: N-terminal GST; dsDNA, one strand shown
# How it was run: as §1
# [12] = biological target: HSF1 (Homo sapiens, UniProt Q00613 1-529); conditions: protein: recombinant; tags: N-terminal GST; chain copies: 3; dsDNA, one strand shown
# How it was run: as §1
# [13] = biological target: T8, SPIC (Homo sapiens, UniProt Q8N5J4 1-248); conditions: protein: recombinant; tags: N-terminal GST; dsDNA, one strand shown
# T8 sequence: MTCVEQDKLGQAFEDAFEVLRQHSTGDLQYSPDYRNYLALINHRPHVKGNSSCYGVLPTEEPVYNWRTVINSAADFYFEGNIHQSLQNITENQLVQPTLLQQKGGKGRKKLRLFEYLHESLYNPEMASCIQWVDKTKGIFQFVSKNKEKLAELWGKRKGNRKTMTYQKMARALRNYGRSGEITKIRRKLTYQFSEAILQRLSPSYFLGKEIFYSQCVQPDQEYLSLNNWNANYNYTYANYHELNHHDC
# How it was run: as §1
# [14] = biological target: ELF4 (Homo sapiens, UniProt Q99607 1-663); conditions: protein: recombinant; tags: N-terminal GST; dsDNA, one strand shown
# How it was run: as §1
# [15] = biological target: T9, ELK4 (Homo sapiens, UniProt P28324-2 1-405); conditions: protein: recombinant; tags: N-terminal GST; dsDNA, one strand shown
# T9 sequence: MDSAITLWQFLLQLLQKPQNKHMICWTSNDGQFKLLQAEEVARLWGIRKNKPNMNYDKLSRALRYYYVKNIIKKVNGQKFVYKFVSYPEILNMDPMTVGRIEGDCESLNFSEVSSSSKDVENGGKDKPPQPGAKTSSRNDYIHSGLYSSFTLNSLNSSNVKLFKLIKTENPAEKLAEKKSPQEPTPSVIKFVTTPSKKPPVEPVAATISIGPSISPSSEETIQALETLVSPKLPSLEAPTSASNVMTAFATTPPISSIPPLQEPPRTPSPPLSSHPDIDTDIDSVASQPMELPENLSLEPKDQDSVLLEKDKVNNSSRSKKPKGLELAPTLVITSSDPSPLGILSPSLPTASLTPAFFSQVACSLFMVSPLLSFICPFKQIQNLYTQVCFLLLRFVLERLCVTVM
# How it was run: as §1
# [16] = biological target: T10, ETV2 (Homo sapiens, UniProt O00321 1-342); conditions: protein: recombinant; tags: N-terminal GST; dsDNA, one strand shown
# T10 sequence: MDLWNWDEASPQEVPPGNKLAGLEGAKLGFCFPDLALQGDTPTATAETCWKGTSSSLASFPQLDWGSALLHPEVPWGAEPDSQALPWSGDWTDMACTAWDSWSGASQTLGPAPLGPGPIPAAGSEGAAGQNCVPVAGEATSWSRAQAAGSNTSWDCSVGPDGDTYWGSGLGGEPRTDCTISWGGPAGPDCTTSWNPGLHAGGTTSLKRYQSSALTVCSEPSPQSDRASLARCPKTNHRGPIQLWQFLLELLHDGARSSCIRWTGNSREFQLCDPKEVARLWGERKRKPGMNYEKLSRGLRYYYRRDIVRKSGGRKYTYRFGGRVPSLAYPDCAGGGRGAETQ
# How it was run: as §1
# [17] = biological target: T11, ELF3 (Homo sapiens, UniProt P78545 1-371); conditions: protein: recombinant; tags: N-terminal GST; dsDNA, one strand shown
# T11 sequence: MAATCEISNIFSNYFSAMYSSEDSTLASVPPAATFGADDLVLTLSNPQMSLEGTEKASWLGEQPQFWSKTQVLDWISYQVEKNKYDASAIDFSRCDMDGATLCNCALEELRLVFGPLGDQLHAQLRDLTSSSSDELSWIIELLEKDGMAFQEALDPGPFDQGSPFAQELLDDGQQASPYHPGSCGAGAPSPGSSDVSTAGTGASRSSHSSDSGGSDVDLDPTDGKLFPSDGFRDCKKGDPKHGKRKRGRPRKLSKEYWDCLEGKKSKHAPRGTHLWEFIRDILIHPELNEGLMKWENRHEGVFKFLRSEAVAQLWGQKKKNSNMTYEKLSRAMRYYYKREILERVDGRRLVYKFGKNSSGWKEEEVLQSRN
# How it was run: as §1
# [18] = biological target: CRX (Homo sapiens, UniProt O43186 1-299); conditions: protein: recombinant; tags: N-terminal GST; dsDNA, one strand shown
# How it was run: as §1
# [19] = biological target: ETV1 (Homo sapiens, UniProt P50549 1-477); conditions: protein: recombinant; tags: N-terminal GST; dsDNA, one strand shown
# How it was run: as §1
# Chain of SPIB (Q01892 whole entry): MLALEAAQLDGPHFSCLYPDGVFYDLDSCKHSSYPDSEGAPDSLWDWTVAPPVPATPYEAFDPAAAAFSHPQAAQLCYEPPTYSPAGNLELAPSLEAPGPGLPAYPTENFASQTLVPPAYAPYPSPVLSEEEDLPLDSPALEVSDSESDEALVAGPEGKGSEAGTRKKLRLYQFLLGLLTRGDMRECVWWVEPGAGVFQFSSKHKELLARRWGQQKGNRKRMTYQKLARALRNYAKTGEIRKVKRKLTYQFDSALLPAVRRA
# Chain of CRX (O43186 whole entry): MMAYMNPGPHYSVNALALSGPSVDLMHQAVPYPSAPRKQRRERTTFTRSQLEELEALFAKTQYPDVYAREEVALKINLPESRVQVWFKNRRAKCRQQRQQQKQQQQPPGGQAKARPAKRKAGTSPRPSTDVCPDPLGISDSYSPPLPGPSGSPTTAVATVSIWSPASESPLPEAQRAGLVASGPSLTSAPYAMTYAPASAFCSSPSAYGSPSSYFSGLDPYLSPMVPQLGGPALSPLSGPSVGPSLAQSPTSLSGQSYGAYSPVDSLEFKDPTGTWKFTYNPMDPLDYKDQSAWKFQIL
# Chain of ETV1 (P50549 whole entry): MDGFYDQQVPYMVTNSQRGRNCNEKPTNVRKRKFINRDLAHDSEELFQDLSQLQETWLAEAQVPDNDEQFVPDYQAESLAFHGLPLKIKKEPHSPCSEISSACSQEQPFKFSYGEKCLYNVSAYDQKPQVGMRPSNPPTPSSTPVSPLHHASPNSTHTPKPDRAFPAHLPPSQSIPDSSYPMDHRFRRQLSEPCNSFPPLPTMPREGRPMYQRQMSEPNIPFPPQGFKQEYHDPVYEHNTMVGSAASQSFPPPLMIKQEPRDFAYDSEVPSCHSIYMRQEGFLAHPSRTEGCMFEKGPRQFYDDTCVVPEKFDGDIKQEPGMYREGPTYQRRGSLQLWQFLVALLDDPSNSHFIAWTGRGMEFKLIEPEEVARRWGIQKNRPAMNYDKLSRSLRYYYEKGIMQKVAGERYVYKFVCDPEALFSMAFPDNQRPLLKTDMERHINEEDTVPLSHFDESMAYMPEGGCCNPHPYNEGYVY
# Chain of ETV5 (P41161 whole entry): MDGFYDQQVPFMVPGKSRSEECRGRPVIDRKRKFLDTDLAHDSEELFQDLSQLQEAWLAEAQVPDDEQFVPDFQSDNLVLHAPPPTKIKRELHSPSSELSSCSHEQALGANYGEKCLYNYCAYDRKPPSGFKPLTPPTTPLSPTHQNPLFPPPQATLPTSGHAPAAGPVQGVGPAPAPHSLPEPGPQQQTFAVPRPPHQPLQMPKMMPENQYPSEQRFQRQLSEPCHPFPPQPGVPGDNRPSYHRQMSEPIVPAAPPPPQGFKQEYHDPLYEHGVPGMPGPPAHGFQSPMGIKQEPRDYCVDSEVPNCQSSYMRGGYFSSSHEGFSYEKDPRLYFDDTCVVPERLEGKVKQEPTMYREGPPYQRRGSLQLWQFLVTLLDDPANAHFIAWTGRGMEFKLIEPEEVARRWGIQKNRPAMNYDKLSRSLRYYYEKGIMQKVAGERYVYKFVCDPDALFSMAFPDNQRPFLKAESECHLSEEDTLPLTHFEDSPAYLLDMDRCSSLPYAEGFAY
# Chain of ELF4 (Q99607 whole entry): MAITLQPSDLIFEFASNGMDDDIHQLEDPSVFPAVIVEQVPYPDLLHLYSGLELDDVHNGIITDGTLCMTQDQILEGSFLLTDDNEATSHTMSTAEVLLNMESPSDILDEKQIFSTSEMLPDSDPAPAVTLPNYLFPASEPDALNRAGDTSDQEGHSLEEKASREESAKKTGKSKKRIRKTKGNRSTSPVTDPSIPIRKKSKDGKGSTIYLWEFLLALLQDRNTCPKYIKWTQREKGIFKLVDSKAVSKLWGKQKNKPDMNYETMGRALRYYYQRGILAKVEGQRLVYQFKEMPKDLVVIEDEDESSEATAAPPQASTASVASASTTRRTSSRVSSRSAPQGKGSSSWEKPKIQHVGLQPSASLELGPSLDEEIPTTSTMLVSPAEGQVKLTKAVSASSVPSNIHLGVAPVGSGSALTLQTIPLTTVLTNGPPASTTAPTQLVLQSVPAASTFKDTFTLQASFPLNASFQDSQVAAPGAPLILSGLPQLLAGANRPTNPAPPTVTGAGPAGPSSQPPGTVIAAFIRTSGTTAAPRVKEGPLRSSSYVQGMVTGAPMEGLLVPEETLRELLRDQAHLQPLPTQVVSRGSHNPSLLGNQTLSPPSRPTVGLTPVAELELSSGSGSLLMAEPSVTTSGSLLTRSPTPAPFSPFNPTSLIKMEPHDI
# Chain of HSF1 (Q00613 whole entry): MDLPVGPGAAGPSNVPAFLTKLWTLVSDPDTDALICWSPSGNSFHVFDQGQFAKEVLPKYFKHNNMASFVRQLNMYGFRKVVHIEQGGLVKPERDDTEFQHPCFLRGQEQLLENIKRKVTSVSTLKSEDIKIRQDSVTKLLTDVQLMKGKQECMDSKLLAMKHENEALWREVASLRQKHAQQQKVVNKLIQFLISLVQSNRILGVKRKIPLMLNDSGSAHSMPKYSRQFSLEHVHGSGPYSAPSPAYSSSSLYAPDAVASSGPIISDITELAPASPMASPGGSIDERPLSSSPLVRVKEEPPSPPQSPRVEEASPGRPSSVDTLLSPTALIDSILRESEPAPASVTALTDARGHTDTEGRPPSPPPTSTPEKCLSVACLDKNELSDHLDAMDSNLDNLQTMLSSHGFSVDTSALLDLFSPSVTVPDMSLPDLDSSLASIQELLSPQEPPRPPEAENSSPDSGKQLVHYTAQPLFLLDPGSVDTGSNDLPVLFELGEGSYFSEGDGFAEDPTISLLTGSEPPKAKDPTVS
# Chain of ELF1 (P32519 whole entry): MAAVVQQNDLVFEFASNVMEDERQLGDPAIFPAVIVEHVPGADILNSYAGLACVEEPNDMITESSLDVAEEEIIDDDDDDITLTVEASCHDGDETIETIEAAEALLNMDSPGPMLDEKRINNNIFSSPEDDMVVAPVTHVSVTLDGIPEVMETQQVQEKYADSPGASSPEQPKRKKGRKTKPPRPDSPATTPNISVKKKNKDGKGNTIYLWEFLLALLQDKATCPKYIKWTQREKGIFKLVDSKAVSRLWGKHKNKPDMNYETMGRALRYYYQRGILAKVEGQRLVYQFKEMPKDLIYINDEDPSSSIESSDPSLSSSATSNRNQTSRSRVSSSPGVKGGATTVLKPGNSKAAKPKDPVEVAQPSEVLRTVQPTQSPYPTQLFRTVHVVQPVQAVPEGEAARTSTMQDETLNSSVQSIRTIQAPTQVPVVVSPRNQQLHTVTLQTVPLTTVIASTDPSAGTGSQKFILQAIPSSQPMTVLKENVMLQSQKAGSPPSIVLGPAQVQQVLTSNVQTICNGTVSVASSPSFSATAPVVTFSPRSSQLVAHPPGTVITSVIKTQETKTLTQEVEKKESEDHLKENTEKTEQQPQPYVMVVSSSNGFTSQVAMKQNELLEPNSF
sequence,measurement,setting,value
GGATTT,binding signal,[1],"1.33 fold enrichment (6-mer frequency, TF over GST control)"
same,binding signal,[2],"1.25 fold enrichment (6-mer frequency, TF over GST control)"
same,binding signal,[3],"1.26 fold enrichment (6-mer frequency, TF over GST control)"
same,binding signal,[4],"1.34 fold enrichment (6-mer frequency, TF over GST control)"
same,binding signal,[5],"1.23 fold enrichment (6-mer frequency, TF over GST control)"
same,binding signal,[6],"1.24 fold enrichment (6-mer frequency, TF over GST control)"
same,binding signal,[7],"1.22 fold enrichment (6-mer frequency, TF over GST control)"
same,binding signal,[8],"1.29 fold enrichment (6-mer frequency, TF over GST control)"
same,binding signal,[9],"1.48 fold enrichment (6-mer frequency, TF over GST control)"
same,binding signal,[10],"2.01 fold enrichment (6-mer frequency, TF over GST control)"
same,binding signal,[11],"1.33 fold enrichment (6-mer frequency, TF over GST control)"
same,binding signal,[12],"1.62 fold enrichment (6-mer frequency, TF over GST control)"
same,binding signal,[13],"1.16 fold enrichment (6-mer frequency, TF over GST control)"
same,binding signal,[14],"1.26 fold enrichment (6-mer frequency, TF over GST control)"
same,binding signal,[15],"1.25 fold enrichment (6-mer frequency, TF over GST control)"
same,binding signal,[16],"1.27 fold enrichment (6-mer frequency, TF over GST control)"
same,binding signal,[17],"1.15 fold enrichment (6-mer frequency, TF over GST control)"
same,binding signal,[18],"2.47 fold enrichment (6-mer frequency, TF over GST control)"
same,binding signal,[19],"1.22 fold enrichment (6-mer frequency, TF over GST control)"
